# Compound activity as filed in PubChem.
# Sampled rows, rich in hits. Any-hit rate of the full collection: about 4.1%.
# MRP reversal: MRP-mediated drug resistance reversal | H69AR cells + 2 uM doxorubicin, CellTiter-Glo, 72 h | differential viability (reversal), % at 10 µM | 85,000 compounds, 0.04% hits | AID 602;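 active = viability drop by adding the cancer drug above about 55%, with treated viability meeting a 40% cutoff, limit read from the data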;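 note: viability without doxorubicin minus viability with 2 µM doxorubicin for each compound; larger differential means the compound sensitizes cells more to doxorubicin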
# Mac1 fbg inh: blocks human CD11b/CD18 adhesion to fibrinogen. K562 CD11b/CD18 adhesion to fibrinogen, ATPlite luminescence; Mn2+ added to activate the integrin. AID 1497. 93,000 compounds, 0.54% hits. inhibition, % at 10 µM;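 active = primary inhibition of 50% or more at 10 µM, then 40% or more on retest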
# Cav3 T inh: human Cav3.2 channel inhibition, primary screen | 100,000 compounds, 4% hits | B-score at 10 µM | Cav3.2-expressing cells, Fluo-4 calcium fluorescence FDSS; hits give low values | O95180 | AID 449739;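 active = single-dose well whose peak fluorescence ratio is a statistical outlier from its plate by either plate-standardised score or position-corrected B-score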
# Mac1 fbg enh: increases human CD11b/CD18 adhesion to fibrinogen; P05107+P11215; K562 CD11b/CD18 adhesion to fibrinogen, ATPlite luminescence; activation, % at 10 µM; 93,000 compounds, 0.07% hits; AID 1499;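 active = 10 µM primary screen giving 50% or more activity, confirmed by 40% or more on retest at that dose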
# MRP1 act: activates MRP-1 | viability increase, % at 10 µM | H69AR cells + doxorubicin, viability rescue, CellTiter-Glo | 140,000 compounds, 0.61% hits;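 active = viability gain under doxorubicin at or above a set limit, the compound median plus 3 SD, cut at about 4.7% in these data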;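 note: MRP-1 overexpressing cells given doxorubicin 25 µM after compound pretreatment; 18-22 h compound pretreatment then 72 h with doxorubicin before readout; 0% = doxorubicin-only wells and 100% = vehicle-treated cells without doxorubicin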
# Pyk2 oligo antag: antagonists of human Pyk2 oligomerization. z-score (the deposit names both 25 µM and 10 µM). Q14289. 99,000 compounds, 0.83% hits. Q293 cells, Pyk2 FERM NanoBiT luminescence; hits give low values;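 active = Z-score of -3 or lower, scaled per plate to the spread of control and sample wells; inactive = z-score above -3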;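 note: negative z-score means lost luminescence so less FERM oligomerization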
# Starred values were filed as active, the others as inactive; . = no result shown.
SMILES,MRP reversal,Mac1 fbg inh,Cav3 T inh,Mac1 fbg enh,MRP1 act,Pyk2 oligo antag
CCOC(=O)CCSc1nnc(-c2cccnc2)n1-c1ccccc1OC,10.5,-11.7,0.694,-2.5,-1.1,-0.47
Cc1ccccc1C1CC(c2ccccc2OC(F)F)Nc2ncnn21 (stereo unspecified),-1.5,-15.6,-4.12*,4.2,1.0,-0.24
Cc1cc(C(C)(C)C)oc1C(=O)N(CC(=O)NC1CCCC1)c1ccc(F)cc1,.,-15.2,-3.86,4.4,1.1,-1
COc1ccc(-n2nnnc2SCC(=O)Nc2nnc(C)s2)cc1,.,-39.3,2.26,4.3,-0.8,-0.47
Cc1[nH]c2ccccc2c1NC(=O)CN1CCN(c2cccc(C(F)(F)F)c2)CC1,-12.0,17.3,-8.17*,1.5,-6.6,-0.29
CCOC(=O)/C=c1\s/c(=C\c2c(OCC)ccc3ccccc23)c(=O)n1CC(=O)NCC1CCCO1 (stereo unspecified),-42.4,-6.8,-6.42*,58.9,-4.8,-1.89
Cc1c(Cl)c([N+](=O)[O-])nn1CC(=O)NC(C)C1CC2CCC1C2 (stereo unspecified),.,-0.2,-8.24*,-2.2,-3.9,0.94
CC(=O)Nc1ccc(OCC(=O)c2cc(C)ccc2C)cc1,17.0,-19.9,-0.319,-1.5,0.1,0.6
CCn1c(Cc2ccccc2)nnc1SCC(=O)Nc1nccs1,-3.5,36.7,0.17,-2.1,-1.6,0.46
O=C1CCN1C1(C(=O)NC2CCCCC2)CCCC1,.,.,.,.,-1.2,.
CC(=O)C(N=Nc1ccccc1)(Sc1nnc(-c2ccccc2)n1-c1ccccc1)C(=O)Nc1ccccc1 (stereo unspecified),.,8.2,-6.67*,-2.8,-2.9,-0.79
CCCn1c(NCc2cc(C)ccc2O)nc2ccccc21,6.2,-2.8,-7.01*,-4.7,-3.5,-1.14
Cc1ccc(SCCNC(=O)c2ccc(C)c(S(=O)(=O)Nc3cccc(C)c3)c2)cc1,.,3.9,-4.56*,-8.0,0.6,-1.57
Cc1ccc(N(Cc2cc3cc(C)ccc3[nH]c2=O)C(=O)c2cccs2)cc1,.,.,.,.,0.0,.
CCN(CC)S(=O)(=O)c1ccc(C(=O)N2CCN=C2SC)cc1,8.2,0.9,-1.94,-0.7,-0.5,.
O=C(N/N=C(\c1ccccc1)c1cccnc1)C(O)(c1ccccc1)c1ccccc1,.,.,-1.18,.,-1.9,-3.91*
COc1ccc([N+](=O)[O-])cc1COc1cc(C)cc2oc(=O)cc(-c3ccccc3)c12,.,12.4,-8.72*,-0.9,-4.2,0.34
Cc1ccc(C)c(S(=O)(=O)N2CCN(C(=O)c3cnccn3)CC2)c1,-0.9,-9.8,0.84,-3.6,-1.1,1.03
O=C(Cn1cccc1C(=O)c1ccccc1)NCc1cccs1,-4.5,.,0.821,.,-1.1,1.26
Cc1ccc(-c2nnc(CSc3nnc(COc4ccccc4)n3-c3ccc(C)cc3)o2)cc1,-42.9,73.5,-5.48*,3.1,-3.0,0.84
CS(=O)(=O)N(CCc1ccccc1)CC(=O)Nc1ccc(OCc2ccccc2)cc1,.,.,-4.2*,.,-3.2,-0.01
N#C/C(=C\Nc1ccccc1O)c1nc2ccccc2o1,.,.,.,.,-4.8,-3.35*
O=C(NNC(=O)c1cc(OCC(F)(F)F)ccc1OCC(F)(F)F)c1cccc(C(F)(F)F)c1,.,5.0,-8.97*,13.6,-1.4,0.73
COc1ccc(S(=O)(=O)N(CCc2ccccc2)CC(=O)NCCCO)cc1,17.6,27.9,0.565,2.7,-1.5,0.62
Cc1ccccc1-c1nc2cc(Cl)ccc2o1,4.8,-1.7,0.423,-2.5,-3.7,-0.44
SMILES,MRP reversal,Mac1 fbg inh,Cav3 T inh,Mac1 fbg enh,MRP1 act,Pyk2 oligo antag
CC(=O)Nc1c(OC(C)=O)ccc2c(C)cc(=O)oc12,2.8,21.1,1.05,-3.9,-0.7,0.05
Cc1ccc(C)c(N2CCN(C(=O)C3CCN(S(=O)(=O)c4c(C)noc4C)CC3)CC2)c1,16.2,.,.,.,.,.
N#C/C(=C(/O)COC(=O)CCCNC(=O)c1ccc(Cl)cc1)c1nc2ccccc2[nH]1,-7.0,-12.6,-0.86,5.9,-1.3,-0.71
COC(=O)C1CCN(S(=O)(=O)c2c(C)n(C)c(=O)n(C)c2=O)CC1,14.5,-42.2,-0.0931,0.7,-0.3,.
COc1cc([N+](=O)[O-])ccc1NC(=O)CCCOc1ccc(C)cc1,.,-23.0,-0.504,1.7,0.2,1.1
CC(=O)N(c1ccccc1)C(C)c1nc(C#N)c(C#N)nc1C (stereo unspecified),.,.,.,.,-3.4,.
Cc1cc(=O)oc2c3c4c(cc12)OCCN4CCC3,-5.1,.,-4.14,.,-4.9,0.08
O=c1[nH]c(NCCCO)nc2c1C1(CCCC1)Cc1ccccc1-2,-5.9,4.6,-4.06*,0.0,-2.1,-1.19
CCn1c(SCC(=O)Nc2oc(-c3ccccc3)c(-c3ccccc3)c2C#N)nnc1-c1ccco1,-8.2,23.3,-4.72*,1.7,-3.2,-1.93
COc1ccc(/C=C/C(=O)Nc2cc(C(F)(F)F)ccc2Cl)cc1OC,.,14.3,.,0.1,3.0,-0.27
C=CCOC(=O)C(=O)/C=C/c1csc2ccccc12,.,.,0.732,.,.,.
CCOC(=O)c1ccc(N2C(=O)c3n[nH]c(C)c3C2c2cccnc2)cc1 (stereo unspecified),.,7.9,0.656,1.8,-1.2,-3.79*
O=C(Nc1ccccc1)/C(=C/c1cccnc1)NC(=O)c1ccco1,.,1.5,.,2.1,0.0,0.11
COc1ccc(-n2c(SCC(=O)Nc3nccs3)nnc2-c2ccccc2)cc1,.,6.3,-2.26,3.4,-5.2,-0.66
COc1cc(N2CCCC2)c(OC)cc1/C=C(/C#N)c1ccc(F)cc1,10.3,.,-3.71,.,2.1,-2.68
Cc1ccc(S(=O)(=O)Oc2ccc(/C=C(/NC(=O)c3ccccc3)C(=O)Nc3ccccc3)cc2)cc1,-8.5,19.2,-5.04*,-4.5,-5.8,-0.13
CCCCCCSC1=C(C#N)C(c2ccc(O)cc2)CC(=O)N1 (stereo unspecified),-5.1,-5.8,-3.09,-0.7,-1.2,-3.3*
COc1cc2c(cc1OC)C(c1ccc3c(c1)OCO3)CC(=O)N2 (stereo unspecified),-19.2,-16.5,0.769,-4.1,-3.2,-1.42
CCOC(=O)c1c(-c2ccccc2)oc2ccc(O)c(CN3CCN(C)CC3)c12,.,.,.,.,-5.5,0.29
CCCCn1nc(-c2ccccc2)c2nc3ccccc3nc21,-1.6,-2.9,-7.26*,6.9,-1.9,.
Cc1cc(C)n(C(=O)CNc2ccc(C)c(C)c2)n1,16.3,.,0.262,.,-1.9,1.42
Cc1oc(C)c2c(=O)ccc3c(c12)OC(N)=C(C#N)C3c1ccc(F)cc1 (stereo unspecified),-19.2,-13.4,-3.32*,-1.0,2.6,0.3
COc1ccc(C(=O)Nc2cc([N+](=O)[O-])ccc2N2CCN(C)CC2)cc1,.,-3.6,0.611,-4.9,-3.8,0.86
